Hits are enriched below; roughly 18% of the tested compounds scored in any of these assays.
HepG2 viability: qHTS for Inhibitors of TGF-b: Cytotox Counterscreen; hit rate 0.76% among 410,000; HepG2 CAGA-GFP viability, ATP luminescence, 18 h; Potency, µM (top dose mostly 46.1 µM), inactives show at the highest dose activity change, negative = cytotoxicity, usual class: cytotoxic; note: potency is the fitted concentration of half-maximal effect
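CellTiter-Glo luminescence gave cytotoxicity after 18 hours at 37 degrees C. The cells were HepG2 CAGA-GFP in 1% FBS DMEM, stimulated with 500 pg/mL TGF-beta after compound addition. %Activity was normalised to no-cell wells (complete cell-killing) and DMSO (no toxicity), and curves were fitted and classified.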
DT40 TDP1 CPT: qHTS for Inhibitors of human tyrosyl-DNA phosphodiesterase 1 (TDP1): qHTS in cells in presence of CPT; hit rate 12% among 420,000; chicken DT40 Tdp1-/-;hTDP1 cells + 20 nM CPT, ATP luminescence, 48 h; Potency, µM (series often up to 46.2 µM), for inactives: top-dose activity change, negative = growth inhibition, hits mostly inhibitors; AID 686979, 2013; note: potency is the fitted concentration of half-maximal effect; % is set by controls: 0 for no effect and ±100 for the full control effect; nearly all actives have a fitted effect of over 55% in size
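Chicken DT40 Tdp1-/- cells stably complemented with human TDP1 were seeded at 400 cells/well in medium containing 20 nM camptothecin, exposed to pin-transferred compounds, and grown at 37 °C for at least 48 hr. Viability was read as ATP luminescence.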
IL1B secr inh: qHTS for Inhibitors of Inflammasome Signaling: IL-1-beta AlphaLISA Primary Screen; hit rate 4.7% among 360,000; activity change, % at 57.5 µM; AID 743279, 2014; THP-1 LPS/ATP IL-1B secretion, AlphaLISA, 16 h; active compounds read low; in the data active = activity change below about -50%; inconclusive = mostly about -30% to -49%; note: % is set by controls: 0 for no effect and ±100 for the full control effect
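THP-1 cells pretreated 1 hr with compounds (up to 57.5 uM final), then stimulated with LPS (250 ng/mL final) plus ATP (1.25 mM final); secreted IL-1B measured by AlphaLISA after 16 hr, decreased signal indicating inhibition.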
TDP1 inh: qHTS Assay for Inhibitors of Tyrosyl-DNA Phosphodiesterase (TDP1); AID 485290, 2010; hit rate 0.28% among 350,000; Tyrosyl-DNA phosphodiesterase 1 (Homo sapiens), Q9NUW8; recombinant TDP1, AlphaScreen DNA substrate cleavage; Potency, µM (top dose mostly 130 µM), without a hit: at the top dose activity change, negative = inhibition, most hits filed as inhibitors; note: potency is the fitted concentration of half-maximal effect; % is set by controls: 0 for no effect and ±100 for the full control effect; nearly all actives have a fitted effect of over 40% in size
Target sequence (Q9NUW8 whole entry, looked up): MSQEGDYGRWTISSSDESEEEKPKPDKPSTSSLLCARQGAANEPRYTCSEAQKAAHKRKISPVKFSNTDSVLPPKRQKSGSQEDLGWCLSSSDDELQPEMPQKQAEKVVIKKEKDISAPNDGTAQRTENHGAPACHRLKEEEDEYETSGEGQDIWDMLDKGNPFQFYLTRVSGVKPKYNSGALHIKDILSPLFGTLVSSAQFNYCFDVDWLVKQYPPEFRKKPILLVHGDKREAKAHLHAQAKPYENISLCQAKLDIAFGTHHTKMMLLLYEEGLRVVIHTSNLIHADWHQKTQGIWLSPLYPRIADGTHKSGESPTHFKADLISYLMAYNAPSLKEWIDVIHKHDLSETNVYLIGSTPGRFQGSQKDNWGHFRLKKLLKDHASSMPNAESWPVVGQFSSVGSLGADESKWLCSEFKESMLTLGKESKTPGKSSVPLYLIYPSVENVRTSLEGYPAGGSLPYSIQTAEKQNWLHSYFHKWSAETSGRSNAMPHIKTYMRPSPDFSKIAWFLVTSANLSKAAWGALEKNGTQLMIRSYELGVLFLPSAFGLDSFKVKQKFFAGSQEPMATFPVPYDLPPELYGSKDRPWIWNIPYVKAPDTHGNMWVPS
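Here, a 5' biotin and 3' phosphotyrosine-FITC DNA oligonucleotide reports Tdp1 activity: intact substrate bridges AlphaScreen beads, while cleavage leaves a 3' phosphate and drops signal. All incubations at room temperature.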
TGFb SMAD3 inh: qHTS for Inhibitors of TGF-b | HepG2 CAGA-GFP TGF-b/SMAD3 reporter, GFP fluorescence, 18 h; TGF-beta stimulated, 500 pg/mL final | Potency, µM (series often up to 46.1 µM), for inactives: at the top dose activity, negative = inhibition, actives largely listed as inhibitors | hit rate 1.2% among 410,000; note: potency is the fitted concentration of half-maximal effect; % is set by controls: 0 for no effect and ±100 for the full control effect; nearly all actives have a fitted effect of over 65% in size
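HEPG2 CAGA-GFP reporter cells (1000/well, DMEM with 1% FBS) received compounds, then recombinant TGF-beta at 500 pg/mL final for 18 hours at 37 degrees C. Per-cell GFP summed per well was normalised to unstimulated and stimulated DMSO controls before curve fitting.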
DT40 TDP1 no CPT: qHTS for Inhibitors of human tyrosyl-DNA phosphodiesterase 1 (TDP1): qHTS in cells in absence of CPT | DT40 Tdp1-/- hTDP1 cells, no CPT, ATP luminescence, 48 h | Potency, µM (top dose mostly 46.2 µM), inactives show at the top dose activity change, negative = growth inhibition, hits mostly inhibitors | hit rate 15% among 420,000 | AID 686978, 2013; note: potency is the fitted concentration of half-maximal effect; % is set by controls: 0 for no effect and ±100 for the full control effect; nearly all actives have a fitted effect of over 55% in size
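Seeded 400 DT40-hTDP1 cells/well (vehicle DMSO, no 20 nM CPT); pinned compounds; ≥48 hr at 37 °C; CellTiter-Glo luminescence as viability measure.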
Numbers without * were called inactive; ? = inconclusive; / = no result shown; [ ] = another dose, or the depositor's remark. Unless noted, calls come from the whole dose curve; as a rule, active = well fitted curve in the direction sought with a large enough effect; inconclusive = small, poorly fitted or top-dose-only effect, or another doubt; inactive = no such curve, though single readings can be large; an effect the other way counts as inactive or inconclusive.

SMILES | HepG2 viability | DT40 TDP1 CPT | IL1B secr inh | TDP1 inh | TGFb SMAD3 inh | DT40 TDP1 no CPT
COc1cccc(-c2ncc3ccccc3c2COC(=O)N2CCCCC2)c1 | -9.4% | ? | -0.7 | -0.4% | -0.8% | 16.4µM*
COc1ccc(Cc2nc3ccc(C(=O)N4CCCC4)cc3o2)cc1OC | -15.0% | ? | -0.5 | 1.6% | -15.3% | 20.6µM*
CC(C)Cc1nc2oc3c(N4CCN(CCO)CC4)ncnc3c2c2c1CCCC2 | -0.7% | 13µM* | -7.0 | 8.0% | 8.4% | 13µM*
O=C(N/N=C/c1cccnc1)c1ccccc1OCc1cccc(Br)c1 | 0.1% | ? | -25.7 | 4.6% | 16.5% | ?
O=[N+]([O-])c1ccc(-c2csc(Nc3ccccc3)[n+]2Cc2ccccc2)cc1 | -37.0% | 20.6µM* | -7.1 | 5.4% | 1.0% | 20.6µM*
O=C(NC1CCCC1)c1ccc2c(c1)N(Cc1ccccc1)CCS2 | -9.7% | ? | -4.5 | 3.9% | 20.4% | 18.4µM*
Cc1cc(NC(=O)CN(C)S(=O)(=O)c2cccc(Cl)c2)no1 | -4.3% | 2.6% | 5.5 | 2.5% | 3.1% | 8.2%
CCOc1ccc(NC(=O)COC(=O)CCN2C(=O)C3CC=CCC3C2=O)cc1OCC (centres undefined) | 6.8% | -14.0% | -8.3 | 7.7% | 6.5% | -8.2%
O=C(C[C@H]1C[C@H](C(=O)N2CCOCC2)[C@@]2(CCC3CCCC3)c3[nH]c4ccc(Cl)cc4c3CCN2C1=O)NCC12CC3CC(CC(C3)C1)C2 | -0.7% | 16.4µM* | 43.3 | 1.5%[56.1 µM] | -6.4% | 20.6µM*
Cc1ccc(S(=O)(=O)Nc2ccc(F)cc2)cc1C(=O)N1CCOCC1 | 5.6% | -4.0% | 11.7 | 0.0% | 4.0% | ?
O=C(Nc1sc2c(c1C(=O)O)CCC2)c1ccccc1 | -27.9% | ? | 15.5 | / | 0.0% | -21.3%
Cc1cccc(C)c1NC(=O)C1(C)CSCC(=O)N1Cc1cccc(F)c1 (centres undefined) | / | 13.0% | -19.5 | / | / | -13.8%
O=C(NCc1ccncc1)c1csc([C@@H]2O[C@H](CO)[C@@H](O)[C@H]2O)n1 | -2.9% | 2.06µM* | 0.0 | / | 2.1% | 2.31µM*
COc1ccccc1-c1noc(-c2ccc(NCc3ccco3)c([N+](=O)[O-])c2)n1 | -6.7% | 11.6µM* | / | 8.6% | ? | 11.6µM*
COC(=O)[C@H](CCSC)NC(=O)Cn1cnc2c(OCc3ccccc3)ncnc21 | -10.6% | -26.9% | 47.1 | 0.5% | -7.2% | -26.3%
Cc1ccccc1-n1c(SCC(=O)Nc2ccccc2Cl)nc2n[nH]c(C)c2c1=N | -21.0% | 16.4µM* | -1.0 | 6.6% | -17.7% | 18.4µM*
Cc1nc(N)sc1C(=O)N/N=C/c1ccc([N+](=O)[O-])cc1 | -49.8% | -7.8% | 1.4 | 1.3% | 0.0% | -14.1%
COc1ccc(-n2c(=O)c(CCC(=O)N(C)Cc3ccccc3C)nc3ccccc32)cc1 | -32.3% | ? | 0.0 | 0.0% | -37.5% | ?
O=[N+]([O-])c1ccc(Cl)cc1NCCCN1CCOCC1 | 1.8% | 7.6% | 4.2 | 2.3% | 1.3% | 8.4%
COc1ccc(CCC(=O)NCc2ccccc2OC)cc1 | 14.9% | -13.9% | -18.6 | / | 12.9% | 5.0%
OCCCc1cn(CC2CCCCC2)nn1 | 8.2% | -15.2% | -1.8 | / | -0.8% | -1.4%
CC(C)c1ccc(NNC(=O)C2CCC2)cc1 | 11.0% | 9.2µM* | / | 8.6% | -2.5% | 16.4µM*
CCOc1ccc(-c2nc(S(=O)(=O)c3ccccc3)c(NC)o2)cc1 | 1.4% | 14.1% | 5.0 | 1.6% | 15.0% | -0.4%
C=C(C)C1CCC(C)=C1COC(=O)Nc1ccccc1 (centres undefined) | 1.3% | ? | -61.6* | / | ? | ?
CCOc1ccc(NC(=O)CC2C(=O)N(c3cccc(C)c3)C(=O)N2CCC2=CCCCC2)cc1 (centres undefined) | -43.4% | ? | / | 6.4% | ? | 23.1µM*
SMILES | HepG2 viability | DT40 TDP1 CPT | IL1B secr inh | TDP1 inh | TGFb SMAD3 inh | DT40 TDP1 no CPT
OC(Cc1ccc2ccccc2n1)c1c(Cl)cccc1Cl (centres undefined) | -23.9% | 3.7% | / | / | 0.2% | -25.6%
COc1cc(O)c(C(CCN2CCN(c3ccccc3)CC2)c2cc(OC)c(OC)c(OC)c2)c(OC)c1 (centres undefined) | -6.3% | 20.6µM* | -7.3 | 23.8% | ? | 23.1µM*
N#CC1=C(SCc2ccccc2Cl)NC(=O)C(C(N)=O)C1 (centres undefined) | -11.0% | -18.9% | 0.3 | 6.2% | 3.5% | 1.1%
COc1ccc(CCC(=O)N2CCN(c3ccc([N+](=O)[O-])cc3)CC2)cc1OC | -2.4% | ? | ? | / | -0.6% | 14.6µM*
COCCn1c(CN2CCN(c3ccccc3)CC2)nc2c1c(=O)n(C)c(=O)n2C | 1.2% | 10.3µM* | 16.3 | / | -5.1% | 10.3µM*
Cc1ccc(-n2c(O)c(/C=N/NC(=O)C3COc4ccccc4O3)c3ccccc3c2=O)cc1 (centres undefined) | -39.5% | ? | 45.0 | 10.1% | ? | 25.9µM*
CCCn1cnc2cc(NCc3ccc(Br)cc3)ccc21 | -14.2% | ? | -83.3* | / | 0.0% | ?
O=S(=O)(c1ccc(Br)cc1)N1CCN(c2cc(-c3ccccc3)nc3ncnn23)CC1 | -1.5% | 13µM* | ? | 3.1% | -28.8% | 25.9µM*
COc1ccc(NC(=O)c2sc3nc(N4CCCC4)c4c(c3c2N)CC(C)(C)OC4)c(OC)c1 | -0.9% | ? | ? | 4.5% | 1.9% | -27.6%
C=CCc1ccccc1OCC(O)CN1CCN(CCN2C(=O)c3cccc4cccc(c34)C2=O)CC1 (centres undefined) | -98.6% | ? | -70.5* | 3.1% | 14.1µM* | ?
CC1CCCN(c2ccc(C(=O)Nc3cccnc3)cc2[N+](=O)[O-])C1 (centres undefined) | -28.8% | 16.4µM* | ? | 7.5% | -4.4% | ?

Screening results deposited in PubChem by National Center for Advancing Translational Sciences (NCATS).
